Assay results published in PubChem BioAssay.
Activity calls are given as the source filed them. Unless noted, the rule behind the calls is not given here.

Experiments:
[1] = system: Wnt5a (protein binding on small-molecule microarray); assay: Wnt5a binders on small-molecule microarray, primary screen, biophysical, 635/667 nm fluorescence (AID 1142); settings: 635 nm fluorescence, higher = more signal;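 note: fluorescence read at 667 nm with signal to noise per printed feature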
[2] = cell viability in Huh7 cells, primary screen, cytotoxicity control for HCV replication inhibitor project, CellTiter-Glo luminescence, basal, 48 h (AID 1143); settings: Huh7 HCV replicon, higher = more signal, called active from +8 up or from −8 down;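 note: Huh7 hepatoma cells carrying a hepatitis C replication reporter with no stimulus; test concentration not given here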
[3] = P. aeruginosa biofilm formation inhibitors, primary screen, PAO1 strain, BacTiter-Glo luminescence, LB-PBS (AID 1144); settings: 12 h, higher = more signal
[4] = CREB reporter modulators without forskolin, primary screen, cell-based, PC12, CRE-LacZ reporter, unstimulated (AID 1145); settings: no forskolin, luminescence, 4.5 h, higher = more signal, called active from +8 up or from −8 down
[5] = CREB reporter modulators under forskolin, primary screen, cell-based, PC12, CRE-LacZ reporter, forskolin-stimulated (AID 1146); settings: luminescence, 4.5 h, higher = more signal, called active from +8 up or from −8 down;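 note: PC12 cells with 6xCRE LacZ reporter stimulated by forskolin 10 µM; beta-galactosidase reporter signal reflecting CREB driven transcription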
[6] = molecular target: Streptavidin (Streptomyces avidinii) (UniProt P22629); assay: streptavidin binders on small-molecule microarray, primary screen, artefact control for SMM compound annotation, biophysical, 635/667 nm fluorescence (AID 1147); settings: streptavidin binding, higher = more signal;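 note: signal reflects streptavidin binding to arrayed compounds as a control protein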
[7] = small-molecule binders of probe aInhba, primary screen, biochemical, small-molecule microarray, 635/667 nm fluorescence (AID 1148); settings: higher = more signal;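 note: score merges 667nm spot fluorescence with signal-to-noise for antibody binding to printed compounds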
Torsin-1A (Homo sapiens) [8] = molecular target: Torsin-1A (Homo sapiens) (UniProt O14656); assay: torsin A binders from cell lysate, primary screen, small-molecule microarray, wild-type, 635/667 nm (AID 1149); settings: COS7 hTOR1A-WT lysate, 635 nm fluorescence, higher = more signal
Torsin-1A (Homo sapiens) [9] = molecular target: Torsin-1A (Homo sapiens) (UniProt O14656); assay: small-molecule binders of mutant TOR1A in lysate, primary screen, cell lysate, small-molecule microarray, COS7 lysate, 635/667 nm fluorescence (AID 1150); settings: COS7 hTOR1A mutant lysate, 635 nm fluorescence, higher = more signal;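 note: score pools 667 nm emission and signal to noise measuring lysate protein binding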
[10] = system: Sonic hedgehog protein (Shh); assay: small-molecule binders of Shh protein, primary screen, biochemical, small-molecule microarray, 635/667 nm fluorescence (AID 1151); settings: small-molecule microarray binding, 635 nm fluorescence; higher = more signal;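 note: Shh protein binding to compounds spotted on small-molecule microarray slides; score combines spot fluorescence intensity with signal-to-noise across triplicate slides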
[11] = E. coli DRC41 culture turbidity changes, primary screen, E. coli filamentation inducer project, strain DRC41, OD650, 48 h (AID 1152);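 note: E. coli MC1000 strain DRC41 lacking acrAB efflux pump and sulA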; settings: E. coli DRC41 (acrAB sulA), higher = more signal, called active from +8 up or from −8 down
[12] = small-molecule binders of probe aLefty1, primary screen, biochemical, small-molecule microarray, 635/667 nm fluorescence (AID 1153); settings: higher = more signal;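 note: score merges spot fluorescence with signal-to-noise ratio from the scanned slide images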
[13] = PSAC antagonists in infected red cells, primary screen, cell-based, P. falciparum Indochina, OD700, 1 h (AID 1154); settings: P. falciparum Indochina infected RBC osmotic lysis, higher = more signal, called active from +8 up or from −8 down
[14] = PSAC antagonists in infected red cells, primary screen, cell-based, P. falciparum Indochina, OD700, 2 h (AID 1155);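 note: lysis reports solute entry through the parasite surface anion channel PSAC; channel blockers reduce lysis of infected cells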; settings: P. falciparum Indochina infected erythrocytes, osmotic lysis OD700; higher = more signal, called active from +8 up or from −8 down
[15] = osmotic lysis modulators in infected erythrocytes, primary screen, PSAC antagonist project, cell-based, P. falciparum Indochina, OD700, 3 h (AID 1156); settings: higher = more signal, called active from +8 up or from −8 down
[16] = PSAC antagonists in infected red cells, primary screen, cell-based, P. falciparum Indochina, OD700, 18 h (AID 1157); settings: P. falciparum Indochina infected erythrocytes, osmotic lysis OD700, 18 h; higher = more signal, called active from +8 up or from −8 down
[17] = modulators of S6 phosphorylation in cells, primary screen, cell-based, A549, cytoblot, luminescence, serum-stimulated (AID 1158); settings: A549 phospho-S6 cytoblot, 5 h, higher = more signal;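 note: serum-stimulated A549 lung adenocarcinoma cells; signal is phosphorylated S6 detected by cytoblot immunostaining with HRP secondary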
[18] = molecular target: NADPH oxidase 2 (Homo sapiens) (UniProt P04839); assay: NOX2-dependent H2O2 signal modulators, primary screen, NOX inhibitor project, cell-based, HEK293-NOX2, PMA-stimulated, Amplex Red fluorescence (AID 1159); settings: 45 min, higher = more signal, called active from +8 up or from −8 down; note: test concentration not given here
[19] = molecular target: NADPH oxidase 4 (Homo sapiens) (UniProt Q9NPH5); assay: NOX4-dependent H2O2 signal modulators, primary screen, NOX inhibitor project, cell-based, HEK293-NOX4, tetracycline-induced, Amplex Red fluorescence (AID 1160); settings: 45 min, higher = more signal, called active from +8 up or from −8 down
[20] = molecular target: NADPH oxidase 5 (Homo sapiens) (UniProt Q96PH1); assay: NOX5-dependent H2O2 signal modulators, primary screen, NOX inhibitor project, cell-based, HEK293-NOX5, Amplex Red fluorescence (AID 1161); settings: HEK293-NOX5, ionomycin, 45 min, higher = more signal
Sequence of NADPH oxidase 5 (Homo sapiens) (Q96PH1 whole entry, looked up): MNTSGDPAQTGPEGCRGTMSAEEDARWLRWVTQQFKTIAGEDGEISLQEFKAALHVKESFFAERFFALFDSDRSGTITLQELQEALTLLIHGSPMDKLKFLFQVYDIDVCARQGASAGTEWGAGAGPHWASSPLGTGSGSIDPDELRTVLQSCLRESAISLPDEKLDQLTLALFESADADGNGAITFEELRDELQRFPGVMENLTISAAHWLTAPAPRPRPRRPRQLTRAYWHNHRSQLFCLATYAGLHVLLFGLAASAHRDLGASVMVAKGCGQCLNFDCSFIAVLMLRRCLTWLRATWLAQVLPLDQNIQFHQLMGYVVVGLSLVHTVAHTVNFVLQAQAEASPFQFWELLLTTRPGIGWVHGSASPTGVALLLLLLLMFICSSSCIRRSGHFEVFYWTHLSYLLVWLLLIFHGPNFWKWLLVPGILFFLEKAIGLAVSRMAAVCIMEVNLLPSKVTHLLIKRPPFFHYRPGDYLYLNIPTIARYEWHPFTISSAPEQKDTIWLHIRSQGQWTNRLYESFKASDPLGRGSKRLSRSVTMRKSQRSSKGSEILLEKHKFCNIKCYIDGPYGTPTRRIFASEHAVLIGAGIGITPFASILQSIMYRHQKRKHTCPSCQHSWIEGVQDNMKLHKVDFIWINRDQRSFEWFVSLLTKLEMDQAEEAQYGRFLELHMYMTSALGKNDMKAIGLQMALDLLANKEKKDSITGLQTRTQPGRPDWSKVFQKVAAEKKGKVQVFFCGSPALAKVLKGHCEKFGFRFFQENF

Sequence of Streptavidin (Streptomyces avidinii) (P22629 whole entry, looked up): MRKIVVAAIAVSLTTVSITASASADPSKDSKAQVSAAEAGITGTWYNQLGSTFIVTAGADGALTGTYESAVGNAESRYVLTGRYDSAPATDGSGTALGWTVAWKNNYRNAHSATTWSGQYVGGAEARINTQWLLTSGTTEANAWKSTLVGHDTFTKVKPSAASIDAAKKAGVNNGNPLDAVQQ
Sequence of Torsin-1A (Homo sapiens) (O14656 whole entry, looked up): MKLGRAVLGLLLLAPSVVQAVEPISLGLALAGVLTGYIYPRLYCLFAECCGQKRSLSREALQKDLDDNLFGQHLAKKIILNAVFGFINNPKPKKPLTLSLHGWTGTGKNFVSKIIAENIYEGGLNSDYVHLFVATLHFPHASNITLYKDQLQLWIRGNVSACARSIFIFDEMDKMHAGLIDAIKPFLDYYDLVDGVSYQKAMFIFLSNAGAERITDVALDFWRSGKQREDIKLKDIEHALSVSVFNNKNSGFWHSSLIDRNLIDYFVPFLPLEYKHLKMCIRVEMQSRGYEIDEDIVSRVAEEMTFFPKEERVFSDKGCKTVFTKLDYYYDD
Sequence of NADPH oxidase 2 (Homo sapiens) (P04839 whole entry, looked up): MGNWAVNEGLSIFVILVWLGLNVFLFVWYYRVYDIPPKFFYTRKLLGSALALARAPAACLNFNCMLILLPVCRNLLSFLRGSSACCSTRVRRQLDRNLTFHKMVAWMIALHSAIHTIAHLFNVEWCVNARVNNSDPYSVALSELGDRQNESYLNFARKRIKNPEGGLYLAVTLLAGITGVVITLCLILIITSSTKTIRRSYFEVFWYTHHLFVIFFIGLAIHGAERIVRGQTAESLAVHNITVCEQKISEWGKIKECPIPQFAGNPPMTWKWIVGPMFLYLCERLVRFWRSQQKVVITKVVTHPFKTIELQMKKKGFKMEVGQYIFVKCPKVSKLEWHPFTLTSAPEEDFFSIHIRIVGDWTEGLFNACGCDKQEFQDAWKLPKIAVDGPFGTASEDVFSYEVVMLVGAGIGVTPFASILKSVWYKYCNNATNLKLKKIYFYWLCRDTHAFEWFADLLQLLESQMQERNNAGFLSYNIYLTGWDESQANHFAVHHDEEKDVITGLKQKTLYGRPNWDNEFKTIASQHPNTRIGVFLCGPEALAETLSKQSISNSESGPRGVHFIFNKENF
Sequence of NADPH oxidase 4 (Homo sapiens) (Q9NPH5 whole entry, looked up): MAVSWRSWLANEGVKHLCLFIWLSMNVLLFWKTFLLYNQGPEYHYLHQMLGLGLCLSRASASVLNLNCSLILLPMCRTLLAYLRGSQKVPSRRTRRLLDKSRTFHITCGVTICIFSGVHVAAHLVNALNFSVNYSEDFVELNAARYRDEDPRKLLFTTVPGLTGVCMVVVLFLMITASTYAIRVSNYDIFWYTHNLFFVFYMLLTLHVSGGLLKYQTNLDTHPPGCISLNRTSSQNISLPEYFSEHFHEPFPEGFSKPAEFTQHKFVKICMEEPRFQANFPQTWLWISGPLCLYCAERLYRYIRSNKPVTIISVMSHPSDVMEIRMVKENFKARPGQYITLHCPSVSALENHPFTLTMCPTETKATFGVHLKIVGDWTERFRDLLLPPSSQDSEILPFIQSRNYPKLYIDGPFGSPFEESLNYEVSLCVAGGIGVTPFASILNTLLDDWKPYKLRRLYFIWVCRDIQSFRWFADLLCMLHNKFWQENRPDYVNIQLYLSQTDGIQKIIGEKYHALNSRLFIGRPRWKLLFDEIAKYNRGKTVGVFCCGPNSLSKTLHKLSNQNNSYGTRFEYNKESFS

Structure (SMILES)	composite z-score [1]	z-score [2]	z-score [3]	z-score [4]	z-score [5]	composite z-score [6]	composite z-score [7]	composite z-score (Torsin-1A (Homo sapiens) [8])	composite z-score (Torsin-1A (Homo sapiens) [9])	composite z-score [10]	z-score [11]	composite z-score [12]	z-score [13]	z-score [14]	z-score [15]	z-score [16]	z-score [17]	z-score [18]	z-score [19]	z-score [20]
O=C1C[C@@](C(=O)O)(c2ccc([N+](=O)[O-])cc2)[C@@H](c2ccc(CO)cc2I)N1C1CCCCC1	0.45	-4.77 (inactive)	-2.27 (inactive)	-0.619 (inactive)	-0.598 (inactive)	0.988	0.0905	-0.757	0.206	-0.196	1.52 (inactive)	0.208	17.5 (active)	2.77 (inactive)	3.02 (inactive)	0.202 (inactive)	1.84	1.46 (inactive)	-2.82 (inactive)	-1.78
CCCNC(=O)[C@@]1(C)c2ccccc2C(=O)N(Cc2cc(F)cc(C(F)(F)F)c2)[C@H]1c1ccc(CO)cc1	-0.283	-3.38 (inactive)	-1.09 (inactive)	0.208 (inactive)	-0.173 (inactive)	-0.767	-0.175	-2.08	0.779	0.011	0.119 (inactive)	-0.252	7.04 (inactive)	0.576 (inactive)	1.03 (inactive)	0.644 (inactive)	0.324	-1.29 (inactive)	-1.51 (inactive)	-2.07
COc1ccc([Si](C)(C)[C@@H]2[C@@H](CC(=O)N3Cc4ccccc4C[C@H]3CO)O[C@]3(C(=O)N(Cc4cccc(N5C(=O)COc6ccccc65)c4)c4ccccc43)[C@H]2C)cc1	-0.0857	-4.33 (inactive)	-0.219 (inactive)	3.56 (inactive)	-0.431 (inactive)	0.535	-0.18	0.718	0.301	1.57	2.59 (inactive)	-0.286	4.94 (inactive)	1.18 (inactive)	-0.0434 (inactive)	0.208 (inactive)	4.59	-0.387 (inactive)	0.518 (inactive)	0.827
CCN(CC)c1ccc(N2CC=CC34O[C@@H]5/C=C\CCC(C)OC(=O)C5[C@H]3C(=O)N(CCCCCCO)[C@@H]4C2=O)cc1 (stereo not given in full)	-0.449	-0.406 (inactive)	0.398 (inactive)	0.886 (inactive)	0.57 (inactive)	-0.629	-0.359	0.84	0.0844	-0.166	0.699 (inactive)	-0.464	-0.37 (inactive)	0.0486 (inactive)	-0.383 (inactive)	0.33 (inactive)	1.35	-0.315 (inactive)	-0.0195 (inactive)	0.813
COc1c(C)cc(-c2cc3c(c(-c4ccccc4)n2)[Si](C(C)C)(C(C)C)O[C@H]3c2ccccc2)cc1C	-0.0797	0.393 (inactive)	-0.0188 (inactive)	-0.244 (inactive)	-0.0226 (inactive)	-0.0096	-0.119	-0.381	-0.22	0.618	-1.11 (inactive)	0.176	0.481 (inactive)	-0.129 (inactive)	-0.561 (inactive)	0.284 (inactive)	0.291	-1.36 (inactive)	0.788 (inactive)	-0.334
COCCOC(=O)N1C(=O)[C@@]2(c3ccccc31)[C@H](c1ccc(O)cc1)N1[C@H](c3ccccc3)[C@H](c3ccccc3)OC(=O)[C@H]1[C@@H]2C(N)=O	-0.235	-1.34 (inactive)	0.0439 (inactive)	0.208 (inactive)	1.88 (inactive)	-0.516	-0.128	-1.04	0.619	-0.218	0.0672 (inactive)	-0.379	2 (inactive)	1.18 (inactive)	1.34 (inactive)	0.44 (inactive)	-0.0639	-0.198 (inactive)	-0.747 (inactive)	-0.0275
Cc1ccc(N2C(=O)c3ccccc3[C@@H](C(=O)NCC(C)C)[C@@H]2c2ccc(CO)cc2)nc1	-0.0957	-0.308 (inactive)	0.504 (inactive)	-0.295 (inactive)	0.892 (inactive)	-1.45	-0.231	-1.67	-1.47	-0.0902	0.569 (inactive)	-0.0186	3.15 (inactive)	0.48 (inactive)	1.38 (inactive)	0.231 (inactive)	0.0174	-0.0277 (inactive)	0.918 (inactive)	0.84
O=C1O[C@@H](c2ccccc2)[C@@H](c2ccccc2)N2[C@@H](c3ccc(O)cc3)[C@]3(C(=O)Nc4ccccc43)[C@@H](C(=O)N3CCCCCCC3)[C@H]12	1.36	-2.61 (inactive)	-0.279 (inactive)	0.0384 (inactive)	0.276 (inactive)	2.93	1.98	1.91	1.8	2.02	-0.779 (inactive)	2.88	0.571 (inactive)	-0.0476 (inactive)	-1.25 (inactive)	0.516 (inactive)	-0.274	0.915 (inactive)	0.522 (inactive)	1.57
CCCCN1CC=CC23O[C@@H]4C=CCCOC(=O)C4[C@H]2C(=O)N(CCCO)[C@@H]3C1=O (stereo not given in full)	-0.148	-2.05 (inactive)	-1.19 (inactive)	-0.484 (inactive)	0.46 (inactive)	-0.614	-0.176	-0.387	-0.954	-0.278	0.62 (inactive)	-0.321	0.158 (inactive)	-1.01 (inactive)	0.224 (inactive)	-1.34 (inactive)	0.243	-0.168 (inactive)	-1.73 (inactive)	-1.34
